T1: USP38, Q8NB14
T1 chain: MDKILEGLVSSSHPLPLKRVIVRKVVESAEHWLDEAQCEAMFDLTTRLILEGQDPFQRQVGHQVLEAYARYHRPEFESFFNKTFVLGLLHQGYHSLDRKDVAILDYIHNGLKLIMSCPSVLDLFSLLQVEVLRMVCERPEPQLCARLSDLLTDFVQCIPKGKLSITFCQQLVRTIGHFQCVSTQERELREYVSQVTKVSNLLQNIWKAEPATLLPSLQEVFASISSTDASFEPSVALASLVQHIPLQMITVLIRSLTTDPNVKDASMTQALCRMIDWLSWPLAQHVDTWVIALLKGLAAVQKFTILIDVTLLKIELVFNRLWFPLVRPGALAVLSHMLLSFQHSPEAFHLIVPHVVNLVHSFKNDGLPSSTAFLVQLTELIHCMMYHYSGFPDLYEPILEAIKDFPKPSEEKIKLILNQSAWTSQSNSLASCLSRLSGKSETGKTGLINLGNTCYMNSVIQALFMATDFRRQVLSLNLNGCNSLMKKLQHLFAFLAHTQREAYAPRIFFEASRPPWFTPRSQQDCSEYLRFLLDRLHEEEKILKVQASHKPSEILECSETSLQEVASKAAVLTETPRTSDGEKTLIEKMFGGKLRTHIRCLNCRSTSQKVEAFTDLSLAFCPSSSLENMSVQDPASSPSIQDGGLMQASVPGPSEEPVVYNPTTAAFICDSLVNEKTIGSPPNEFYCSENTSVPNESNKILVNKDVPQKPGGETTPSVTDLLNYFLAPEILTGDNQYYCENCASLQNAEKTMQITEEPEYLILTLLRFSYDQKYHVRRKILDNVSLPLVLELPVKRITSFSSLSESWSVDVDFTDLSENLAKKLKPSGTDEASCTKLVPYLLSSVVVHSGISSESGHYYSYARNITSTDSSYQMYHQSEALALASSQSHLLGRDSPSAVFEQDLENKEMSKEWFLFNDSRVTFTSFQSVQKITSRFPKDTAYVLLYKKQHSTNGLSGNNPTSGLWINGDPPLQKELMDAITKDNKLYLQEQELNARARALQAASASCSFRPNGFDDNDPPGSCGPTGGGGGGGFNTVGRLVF

B1: usp_38_diff_out_9_42_629 (protein)
chain: RKELEERLLELIRETGEVLREAEEVLRELREVDPEAARRFRREVAELLDKIDDKLLKAQRLLLQDESKYPEAQAALDEAERLVEELRRLAEEWRRRLKER
B2: usp_38_diff_out_9_42_625 (protein)
chain: MKELEEKREETLKLIAEAGRYVDEVIERLAKLDPELARELRREAAEAHDKIVELTQEANKYYLAGEETKEEFLAKLDEIKKIVDELRKRAEELLAAAEAA
B3: usp_38_diff_out_9_172_624 (protein)
chain: DLESKRFKIQWLLADAIDLLQKIAKKADEENKKKLIEAAMLLLKASQLVVEGGDKEEILKLLEEAKKLVKELAKKDPKNKKELEEAIKLIEEAIKLVKEL

Molecular target: T1, USP38, Q8NB14
Test: median log2 fold change of GCK-ALFA target abundance (FLAG IP / Myc IP barcode read proportion) (log2 ratio); each designed protein is fused to an ALFA-tag nanobody in HEK293 cells to bring the named protein to FLAG-tagged glucokinase (GCK); Myc marks an untargeted standard; higher = target protein stabilised (more abundant)
Conditions: target protein: 3xFLAG-MCP-GCK-ALFA reporter; HEK293 landing pad (RPLP)
Procedure, shortened: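 The readout is target abundance, the per-binder median log2 ratio of FLAG to Myc barcode read proportions. It came from HEK293 landing-pad cells carrying a recombined ALFA-nanobody-fused binder library, induced with 2 μg mL^−1 doxycycline and transfected with a plasmid for a FLAG-tagged target and a Myc-tagged standard. After 48 h, lysates were immunoprecipitated with anti-FLAG and anti-Myc, and circular RNA barcodes were reverse transcribed, amplified and sequenced. Each barcode needed a proportion of at least 10^−7 in both replicates and each binder at least 3 barcodes per replicate, a pseudocount of 10^−6 was added, and the replicates were pooled.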

| Binder | median log2 fold change |
| --- | --- |
| B1 | -0.63 |
| B2 | 0.146 |
| B3 | -0.076 |
